{"source": "PubChem BioAssay AID504474", "about": "(National Center for Advancing Translational Sciences (NCATS), 2011)", "note": "The source made the active and inactive calls.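 Rule for the calls: active = clear inhibition of the enzyme's cutting of labeled DNA at one or more tested doses; inactive = response stays at baseline.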", "data": [{"biological_target": "Tyrosyl-DNA phosphodiesterase 1 (Homo sapiens) (UniProt Q9NUW8)", "sequence (Q9NUW8 whole entry, looked up)": "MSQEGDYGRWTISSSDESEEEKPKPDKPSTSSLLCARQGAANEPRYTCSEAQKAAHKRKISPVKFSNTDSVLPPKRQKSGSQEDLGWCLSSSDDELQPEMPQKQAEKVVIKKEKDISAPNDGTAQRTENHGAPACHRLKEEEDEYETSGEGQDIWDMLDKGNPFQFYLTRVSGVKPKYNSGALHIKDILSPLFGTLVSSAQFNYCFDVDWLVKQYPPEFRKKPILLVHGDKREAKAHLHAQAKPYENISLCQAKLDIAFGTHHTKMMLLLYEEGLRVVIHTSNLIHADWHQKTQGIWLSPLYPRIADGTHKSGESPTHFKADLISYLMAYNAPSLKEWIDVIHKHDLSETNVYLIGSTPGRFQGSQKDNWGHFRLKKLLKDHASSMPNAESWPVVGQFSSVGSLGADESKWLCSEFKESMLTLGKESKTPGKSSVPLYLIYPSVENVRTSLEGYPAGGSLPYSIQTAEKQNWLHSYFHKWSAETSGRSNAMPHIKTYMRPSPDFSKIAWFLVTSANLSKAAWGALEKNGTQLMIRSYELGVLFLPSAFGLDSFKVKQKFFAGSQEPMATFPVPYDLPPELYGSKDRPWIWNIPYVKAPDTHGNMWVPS", "assay": "Gel-Based Assay for Inhibitors of Tyrosyl-DNA Phosphodiesterase (TDP1): Hit Validation", "settings": "Recombinant TDP1, 32P-DNA substrate cleavage, gel densitometry", "excerpt": "Assay Overview: Human tyrosyl-DNA phosphodiesterase I (Tdp1) is a rational anticancer target because this enzyme is involved in the repair of DNA lesions created by the trapping of human DNA topoisomerase I (Top1) following treatment by anticancer agents such as camptothecins. Recombinant Tdp1 was expressed and purified from E. coli in the laboratory (Anthony et al, Nucleic Acids Research, 2007, Vol. 35, 4474-4484). See below for assay protocol. This is assay was used to validate select hits from the related primary AlphaScreen assay (AID: 485290) NIH Molecular Libraries Probe Production Network [MLPCN] NIH Chemical Genomics Center [NCGC] Assay Provider: Yves Pommier and Christophe Marchand, National Cancer Institute\n5'-32P-labeled DNA substrate (1 nmol/L; N14Y; 5'-[…]-pY-3') was incubated with 0.2 nmol/L recombinant Tdp1 in the absence or presence of inhibitor for 15 min at room temperature in an assay buffer containing 1X PBS, pH 7.4, 80 mmol/L KCl and 0.01% Tween-20. Reactions were terminated by the addition of 1 volume of gel loading buffer [99.5% (v/v) formamide, 5 mmol/L EDTA, 0.01% (w/v) xylene cyanol, and 0.01% (w/v) bromophenol blue]. Samples were subjected to a 16% denaturing PAGE and gels were exposed after drying to a PhosphorImager screen (GE Healthcare). […]", "values": [{"smiles": "O=c1c2ccccc2nc2sc(Nc3cccc(Cl)c3)nn12", "Potency": "7.4 µM (active)"}, {"smiles": "O=c1c2ccccc2nc2sc(Nc3ccc(F)cc3)nn12", "outcome": "inactive"}]}]}
